Measured values taken from the supplement of paper PMC10849652.
Targets with a hit are over-represented here; the source holds about 8,800 in all. About 0.5% of all pairs of compound and target were hits. A number with no mark means an inactive call.

Columns and labels:
Experiment in all cases: log2 fold change, soluble protein after heating vs DMSO (PISA); higher = thermal stabilisation; K562 lysate, 10 uM; active = over 0.2 and 3.5 SD of the protein, either way, in both replicates (recomputed)
erlotinib = compound: C#Cc1cccc(Nc2ncnc3cc(OCCOC)c(OCCOC)cc23)c1 [erlotinib]
In short: (§1)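 Pellets of K562 cells were dounce-homogenised in PBS pH 7.4 with 1 mM MgCl2, and the crude extract was held at 1 mg/mL protein for a 30 min treatment with 10 μM compound. Aliquots were heated for 3 min over 48°C-58°C and pooled before NP-40 was added to 0.5% at 4°C. The supernatant from 21,000xg for 90 min was quantified by TMTpro 16plex LC-MS/MS with channel sums equalised. Values are reported from duplicates as log-two fold change in thermal stability relative to solvent controls.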

[1] = compound: C/C(=N\NC(=O)C1=CC(=CC=C1)S(=O)(=O)N2CCOCC2)/C3=C(C=CC(=C3)Cl)O
In short: as §1

[2] = compound: C1=CC(=CC=C1C2=NC3=C(N2)C=C(C=C3)C(=O)N)OC4=CC=C(C=C4)Cl
In short: as §1

[3] = compound: C1=CC2=C(C=CC(=C2)/C=C\3/C(=O)NC(=NCC4=CC=CS4)S3)N=C1
In short: as §1

[4] = compound: C1=CC2=NC=CN=C2C=C1/C=C/3\C(=O)NC(=O)S3
In short: as §1

[5] = compound: C1=CC=C(C=C1)C2=NC(=C(N2)C3=CC=NC=C3)C4=CC(=C(C=C4)Cl)O
In short: as §1

[6] = compound: C1=CC=C2C(=C1)C3=NNC4=CC=CC(=C43)C2=O
In short: as §1

[7] = compound: C1CCN(C1)C(=O)NC2=CC=CC(=C2)NC3=NC=C(C(=N3)NCCC4=CN=CN4)Br
In short: as §1

[8] = compound: C1CN(CCC1(CC2=CC=C(C=C2)Cl)N)C3=NC=NC4=C3C=CN4
In short: as §1

IRAK-1-4 Inhibitor I = compound: C1COCCN1CCN2C3=CC=CC=C3N=C2NC(=O)C4=CC(=CC=C4)[N+](=O)[O-] [IRAK-1-4 Inhibitor I]
In short: as §1

ibrutinib = compound: C=CC(=O)N1CCC[C@@H](n2nc(-c3ccc(Oc4ccccc4)cc3)c3c(N)ncnc32)C1 [ibrutinib]
In short: as §1

[9] = compound: CC(=O)c1cnc2ccc(-c3cc(Cl)c(O)c(Cl)c3)nc2c1N[C@H]1CC[C@H](CN(C)C)CC1
In short: as §1

ralimetinib = compound: CC(C)(C)Cn1c(N)nc2ccc(-c3[nH]c(C(C)(C)C)nc3-c3ccc(F)cc3)nc21 [ralimetinib]
In short: as §1

[10] = compound: CC(C)(O)CC(=O)NCCn1ccc2ncnc(Nc3ccc(Oc4cccc(C(F)(F)F)c4)c(Cl)c3)c21
In short: as §1

[11] = compound: CC(C)C1=C2N=C(C=C(N2N=C1)NCC3=CC=CC=C3)NCCCCCCN
In short: as §1

[12] = compound: CC1=C(C(CC(=O)N1)C2=CC=C(C=C2)C(F)(F)F)C(=O)NC3=C(C=C4C(=C3)C=NN4)F
In short: as §1

[13] = compound: CC1=C(C2=C(C=C1)C(=O)C3=CC=CC=C3N2CCCN)C
In short: as §1

[14] = compound: CC1=C(C=C(C=C1)NC(=O)C2=CC(=CC=C2)C(C)(C)C#N)NC3=CC4=C(C=C3)N=CN(C4=O)C
In short: as §1

[15] = compound: CC1=C(C=C(C=C1)NC(=O)C2=CC(=CC=C2)N(C)C)NC(=O)C3=CC=C(C=C3)O
In short: as §1

[16] = compound: CC1=CC=C(C=C1)SC2=C3C=C(SC3=CN=C2)C(=O)N
In short: as §1

Chain of UniProt Q6IPR3 (Q6IPR3 whole entry, looked up): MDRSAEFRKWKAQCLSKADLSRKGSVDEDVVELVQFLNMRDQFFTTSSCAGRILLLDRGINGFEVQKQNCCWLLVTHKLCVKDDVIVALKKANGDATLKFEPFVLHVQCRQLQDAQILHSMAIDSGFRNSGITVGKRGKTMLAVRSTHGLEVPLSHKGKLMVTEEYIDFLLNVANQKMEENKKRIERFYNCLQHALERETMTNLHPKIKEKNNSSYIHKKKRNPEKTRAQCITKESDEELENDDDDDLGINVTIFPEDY
Chain of UniProt Q96S44 (Q96S44 whole entry, looked up): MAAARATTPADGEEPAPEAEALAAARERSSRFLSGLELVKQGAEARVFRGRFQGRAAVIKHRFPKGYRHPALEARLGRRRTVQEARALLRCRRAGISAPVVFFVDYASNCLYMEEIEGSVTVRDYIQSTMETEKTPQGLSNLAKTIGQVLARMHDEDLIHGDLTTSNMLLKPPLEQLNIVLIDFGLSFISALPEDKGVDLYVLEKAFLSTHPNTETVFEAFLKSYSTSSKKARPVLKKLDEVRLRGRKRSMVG
Chain of UniProt Q12800 (Q12800 whole entry, looked up): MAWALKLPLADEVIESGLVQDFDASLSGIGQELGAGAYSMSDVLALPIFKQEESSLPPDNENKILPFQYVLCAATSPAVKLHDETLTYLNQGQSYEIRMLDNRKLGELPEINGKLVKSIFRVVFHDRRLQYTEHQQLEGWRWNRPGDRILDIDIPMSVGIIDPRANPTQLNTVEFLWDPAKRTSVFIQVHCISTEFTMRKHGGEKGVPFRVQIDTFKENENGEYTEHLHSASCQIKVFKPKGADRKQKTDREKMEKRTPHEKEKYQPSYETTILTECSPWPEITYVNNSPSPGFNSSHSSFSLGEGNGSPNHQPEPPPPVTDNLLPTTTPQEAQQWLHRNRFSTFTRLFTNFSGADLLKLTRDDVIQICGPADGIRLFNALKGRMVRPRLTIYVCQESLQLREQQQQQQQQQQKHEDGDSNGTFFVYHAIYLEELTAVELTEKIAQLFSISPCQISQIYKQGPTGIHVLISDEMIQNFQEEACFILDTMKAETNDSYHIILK
Chain of UniProt Q9UKI8 (Q9UKI8 whole entry, looked up): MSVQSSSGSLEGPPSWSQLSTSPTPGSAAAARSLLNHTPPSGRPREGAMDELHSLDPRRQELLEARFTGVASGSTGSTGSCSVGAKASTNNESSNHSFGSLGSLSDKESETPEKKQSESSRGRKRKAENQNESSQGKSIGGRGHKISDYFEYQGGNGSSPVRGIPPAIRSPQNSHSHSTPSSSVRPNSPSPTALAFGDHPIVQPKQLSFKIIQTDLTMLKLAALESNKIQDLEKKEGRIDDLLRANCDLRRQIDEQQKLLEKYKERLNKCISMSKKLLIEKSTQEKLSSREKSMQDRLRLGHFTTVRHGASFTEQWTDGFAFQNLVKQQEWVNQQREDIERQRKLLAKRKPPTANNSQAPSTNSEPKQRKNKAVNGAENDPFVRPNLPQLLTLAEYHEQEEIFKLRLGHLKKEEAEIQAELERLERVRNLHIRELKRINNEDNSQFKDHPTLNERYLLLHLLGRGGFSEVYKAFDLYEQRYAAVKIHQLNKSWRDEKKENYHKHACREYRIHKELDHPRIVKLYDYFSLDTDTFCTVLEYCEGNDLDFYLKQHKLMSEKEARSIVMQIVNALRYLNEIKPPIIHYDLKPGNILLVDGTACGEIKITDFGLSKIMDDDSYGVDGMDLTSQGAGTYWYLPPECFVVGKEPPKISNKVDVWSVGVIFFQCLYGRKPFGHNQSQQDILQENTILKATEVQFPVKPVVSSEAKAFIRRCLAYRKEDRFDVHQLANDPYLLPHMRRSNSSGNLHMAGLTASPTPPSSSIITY
Chain of UniProt Q12815 (Q12815 whole entry, looked up): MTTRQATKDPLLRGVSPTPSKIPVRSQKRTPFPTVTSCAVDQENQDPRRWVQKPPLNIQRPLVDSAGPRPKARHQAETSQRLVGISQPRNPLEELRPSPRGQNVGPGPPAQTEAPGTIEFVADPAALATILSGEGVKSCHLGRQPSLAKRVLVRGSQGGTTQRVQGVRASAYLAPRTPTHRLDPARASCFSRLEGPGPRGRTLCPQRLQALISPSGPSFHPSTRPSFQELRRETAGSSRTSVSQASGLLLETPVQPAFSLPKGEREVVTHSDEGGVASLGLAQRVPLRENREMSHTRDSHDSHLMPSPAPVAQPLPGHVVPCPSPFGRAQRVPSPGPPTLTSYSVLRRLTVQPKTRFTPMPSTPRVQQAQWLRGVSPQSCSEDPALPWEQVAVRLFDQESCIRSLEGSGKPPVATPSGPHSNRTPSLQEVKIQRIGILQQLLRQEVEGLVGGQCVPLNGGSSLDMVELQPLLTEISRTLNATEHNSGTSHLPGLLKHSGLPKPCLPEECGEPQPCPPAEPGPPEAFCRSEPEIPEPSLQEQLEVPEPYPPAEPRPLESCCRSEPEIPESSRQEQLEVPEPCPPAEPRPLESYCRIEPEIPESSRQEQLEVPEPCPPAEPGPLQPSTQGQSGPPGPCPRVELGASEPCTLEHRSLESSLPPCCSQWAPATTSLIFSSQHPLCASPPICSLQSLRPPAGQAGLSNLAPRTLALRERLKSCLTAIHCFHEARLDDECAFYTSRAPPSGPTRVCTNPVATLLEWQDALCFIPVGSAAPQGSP
Chain of UniProt Q96DX7 (Q96DX7 whole entry, looked up): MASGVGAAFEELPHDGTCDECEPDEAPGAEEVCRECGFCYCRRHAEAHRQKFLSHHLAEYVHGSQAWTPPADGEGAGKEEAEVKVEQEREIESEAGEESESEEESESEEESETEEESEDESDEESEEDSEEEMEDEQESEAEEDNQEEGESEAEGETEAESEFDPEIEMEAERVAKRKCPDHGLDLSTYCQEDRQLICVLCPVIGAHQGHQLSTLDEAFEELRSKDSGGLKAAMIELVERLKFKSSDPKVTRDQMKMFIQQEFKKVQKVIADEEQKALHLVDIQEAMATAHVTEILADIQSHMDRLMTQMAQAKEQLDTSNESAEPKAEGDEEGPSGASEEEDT
Chain of UniProt Q9H497 (Q9H497 whole entry, looked up): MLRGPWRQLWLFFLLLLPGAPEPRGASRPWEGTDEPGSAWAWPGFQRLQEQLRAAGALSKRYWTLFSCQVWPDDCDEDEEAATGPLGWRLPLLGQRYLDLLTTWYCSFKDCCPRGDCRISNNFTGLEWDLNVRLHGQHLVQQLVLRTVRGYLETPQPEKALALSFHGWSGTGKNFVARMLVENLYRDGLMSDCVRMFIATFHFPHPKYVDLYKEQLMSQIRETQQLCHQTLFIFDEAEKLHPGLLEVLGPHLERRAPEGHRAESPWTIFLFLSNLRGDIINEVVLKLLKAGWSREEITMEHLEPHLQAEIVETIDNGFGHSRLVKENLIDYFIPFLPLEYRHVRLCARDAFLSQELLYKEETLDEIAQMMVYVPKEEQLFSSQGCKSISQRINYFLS
Chain of UniProt P04183 (P04183 whole entry, looked up): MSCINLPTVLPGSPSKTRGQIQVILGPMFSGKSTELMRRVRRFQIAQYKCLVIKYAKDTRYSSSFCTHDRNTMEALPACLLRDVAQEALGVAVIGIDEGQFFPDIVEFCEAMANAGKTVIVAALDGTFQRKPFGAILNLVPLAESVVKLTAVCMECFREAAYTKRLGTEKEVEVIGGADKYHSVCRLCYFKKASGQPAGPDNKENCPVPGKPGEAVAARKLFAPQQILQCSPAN
Chain of UniProt A6NFQ2 (A6NFQ2 whole entry, looked up): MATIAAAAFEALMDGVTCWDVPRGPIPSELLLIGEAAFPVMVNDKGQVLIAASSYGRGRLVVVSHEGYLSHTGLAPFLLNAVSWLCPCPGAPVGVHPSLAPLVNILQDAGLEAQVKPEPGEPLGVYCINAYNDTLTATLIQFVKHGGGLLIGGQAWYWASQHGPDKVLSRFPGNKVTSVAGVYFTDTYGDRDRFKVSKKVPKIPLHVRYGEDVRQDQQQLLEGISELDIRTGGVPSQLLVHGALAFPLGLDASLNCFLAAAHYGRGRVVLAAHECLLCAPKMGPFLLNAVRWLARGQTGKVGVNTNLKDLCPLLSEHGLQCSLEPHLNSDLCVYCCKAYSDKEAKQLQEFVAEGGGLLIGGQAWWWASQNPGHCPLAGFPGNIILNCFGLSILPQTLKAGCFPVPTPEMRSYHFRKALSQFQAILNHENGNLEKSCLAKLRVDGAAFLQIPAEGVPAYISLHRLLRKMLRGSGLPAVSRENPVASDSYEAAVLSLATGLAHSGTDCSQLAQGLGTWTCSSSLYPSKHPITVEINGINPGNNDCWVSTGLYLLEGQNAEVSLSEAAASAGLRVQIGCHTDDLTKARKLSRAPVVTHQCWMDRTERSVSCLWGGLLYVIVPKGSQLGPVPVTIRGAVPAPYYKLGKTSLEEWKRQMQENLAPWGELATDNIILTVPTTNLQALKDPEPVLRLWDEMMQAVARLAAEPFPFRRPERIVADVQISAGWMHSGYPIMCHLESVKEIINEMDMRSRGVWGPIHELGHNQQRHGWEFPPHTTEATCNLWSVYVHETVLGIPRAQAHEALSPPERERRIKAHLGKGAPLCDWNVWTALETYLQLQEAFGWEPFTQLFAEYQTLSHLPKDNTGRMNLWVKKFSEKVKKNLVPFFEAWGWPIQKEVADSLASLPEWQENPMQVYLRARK
Chain of UniProt Q8N0Z6 (Q8N0Z6 whole entry, looked up): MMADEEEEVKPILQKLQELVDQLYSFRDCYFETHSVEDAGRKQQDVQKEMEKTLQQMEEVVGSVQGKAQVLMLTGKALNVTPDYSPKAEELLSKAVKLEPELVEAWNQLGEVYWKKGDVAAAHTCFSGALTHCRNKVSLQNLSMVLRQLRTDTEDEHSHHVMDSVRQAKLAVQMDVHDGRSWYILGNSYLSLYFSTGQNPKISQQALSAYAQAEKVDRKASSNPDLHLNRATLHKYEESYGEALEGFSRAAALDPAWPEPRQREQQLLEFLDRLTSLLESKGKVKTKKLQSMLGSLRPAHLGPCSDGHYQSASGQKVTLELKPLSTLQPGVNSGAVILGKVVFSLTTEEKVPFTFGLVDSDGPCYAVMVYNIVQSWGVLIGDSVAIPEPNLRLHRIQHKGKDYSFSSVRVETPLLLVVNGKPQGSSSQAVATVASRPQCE

Target | log2 fold change (erlotinib) | log2 fold change [1] | log2 fold change [2] | log2 fold change [3] | log2 fold change [4] | log2 fold change [5] | log2 fold change [6] | log2 fold change [7] | log2 fold change [8] | log2 fold change (IRAK-1-4 Inhibitor I) | log2 fold change (ibrutinib) | log2 fold change [9] | log2 fold change (ralimetinib) | log2 fold change [10] | log2 fold change [11] | log2 fold change [12] | log2 fold change [13] | log2 fold change [14] | log2 fold change [15] | log2 fold change [16]
TYW3 (UniProt Q6IPR3) | -0.002 | 0.003 | 0.063 | -0.032 | -0.008 | 0.002 | -0.07 | -0.054 | 0.014 | 0.018 | -0.052 | -0.054 | -0.016 | -0.081 | 0.043 | -0.015 | -0.021 | 0.025 | 0.01 | -0.004
TRIM44 (UniProt Q96DX7) | -0.066 | 0.067 | -0.016 | -0.037 | 0.057 | -0.013 | -0.038 | 0.053 | 0.072 | 0.043 | 0.031 | 0.124 | 0.032 | -0.013 | -0.037 | -0.021 | -0.004 | -0.044 | 0.022 | 0.086
TUBB3 (UniProt Q13509) | 0.025 | -0.089 | 0.016 | -0.004 | 0.001 | -0.019 | -0.025 | 0.018 | 0.03 | 0.006 | 0.003 | 0.009 | 0.022 | -0.019 | 0.025 | 0.013 | 0.005 | -0.007 | 0.015 | 0.019
TBK1 (UniProt Q9UHD2) | -0.005 | -0.066 | -0.03 | 0.006 | -0.067 | 0.023 | 0.238 | 0.214 | -0.047 | 0.082 | -0.02 | 0.159 | -0.007 | -0.035 | 0.047 | 0.015 | -0.016 | -0.034 | 0.032 | -0.013
TPM1 (UniProt H7BYY1) | -0.034 | -0.004 | -0.057 | 0.026 | -0.008 | 0.091 | -0.041 | 0.012 | -0.02 | -0.071 | -0.002 | -0.018 | -0.035 | 0.068 | 0.037 | -0.027 | 0.023 | -0.045 | 0.039 | -0.034
TROAP (UniProt Q12815) | -0.023 | -0.02 | 0.028 | -0.036 | -0.054 | 0.017 | -0.027 | 0.035 | 0.104 | -0.011 | 0.191 | -0.096 | 0.042 | -0.02 | 0.037 | 0.011 | 0.02 | -0.006 | 0.08 | -0.25
TFCP2 (UniProt Q12800) | -0.035 | 0.08 | -0.115 | 0.01 | -0.042 | -0.007 | -0.02 | -0.038 | -0.044 | 0.035 | -0.055 | 0.054 | 0.032 | -0.028 | 0.051 | -0.026 | 0 | 0.059 | -0.02 | 0.026
TP53RK (UniProt Q96S44) | -0.005 | 0.025 | 0.038 | -0.24 (active) | -0.37 (active) | -0.03 | 0.042 | 0.014 | -0.022 | -0.008 | 0.02 | -0.059 | 0.019 | -0.008 | 0.007 | -0.013 | -0.004 | 0 | -0.02 | -0.071
TK1 (UniProt P04183) | 0.003 | -0.112 | 0.036 | -0.001 | 0.028 | -0.003 | 0.021 | 0.013 | 0.017 | 0.008 | 0.004 | -0.004 | 0.023 | -0.022 | -0.029 | 0 | 0.006 | 0.046 | -0.014 | -0.006
TLK1 isoform 2 (UniProt Q9UKI8) | 0 | -0.029 | -0.024 | -0.013 | -0.007 | -0.016 | 0.145 | 0.007 | 0.099 | 0.023 | 0.017 | 0.094 | 0.053 | 0.01 | 0.012 | -0.002 | 0.038 | -0.013 | -0.037 | 0
UBE2H (UniProt P62256) | -0.002 | -0.002 | 0.009 | 0.008 | 0.014 | 0.029 | 0.019 | 0.013 | -0.036 | -0.026 | 0.032 | 0.026 | -0.033 | -0.002 | -0.004 | 0.064 | 0.022 | 0.005 | 0.026 | -0.027
TOR3A (UniProt Q9H497) | 0 | 0.002 | 0.006 | -0.008 | -0.01 | -0.012 | -0.087 | 0.039 | 0.013 | 0.021 | 0.008 | 0.023 | 0.002 | -0.017 | -0.001 | 0.018 | -0.022 | -0.036 | 0.018 | 0.365 (active)
TTC5 (UniProt Q8N0Z6) | -0.015 | -0.089 | -0.014 | -0.034 | 0.041 | 0.022 | 0.016 | 0.017 | 0.033 | -0.008 | 0.019 | 0.007 | 0.017 | 0.001 | 0.042 | -0.089 | -0.01 | 0.017 | 0.016 | -0.001
TPX2 (UniProt Q9ULW0) | -0.014 | -0.008 | 0.032 | -0.022 | -0.013 | 0.019 | 0.001 | -0.005 | -0.026 | 0.006 | 0.024 | -0.01 | 0.003 | -0.006 | 0.036 | -0.005 | -0.008 | 0.062 | 0.001 | -0.01
TMPO (UniProt P42167) | -0.016 | 0.021 | -0.021 | -0.027 | 0.014 | -0.029 | -0.073 | -0.019 | -0.032 | -0.002 | -0.003 | 0.009 | 0.018 | -0.001 | -0.044 | 0.006 | 0.005 | -0.043 | -0.006 | -0.064
TCAF2 (UniProt A6NFQ2) | -0.006 | -0.218 | -0.003 | -0.059 | -0.038 | -0.027 | -0.033 | -0.022 | -0.047 | -0.005 | 0.009 | -0.009 | 0.078 | -0.017 | 0.013 | 0.022 | 0.055 | -0.005 | -0.021 | 0.063
